# Hit rate of the full screen: of about 5,500 compounds, about 2,000 (36%) were called active. Inconclusive results (about 18%) are left out. The list shows a part of the results. Unmarked numbers belong to inactive results. No stated cut-off is given here; in the data, active means normalized growth mostly below about 0.91 (no sharp cut-off); inconclusive means no clear call, values can overlap the other calls; inactive means mostly above about 0.92.
# Assay: chemical genetic growth profiling, strain panel (AID 1159580);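 further: tested at 20 µM; growth read once vehicle control cultures reached saturation at 30 °C; 1 = growth at the plate median or of vehicle wells; lower values mean less growth of the strain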
# Conditions: growth OD
smiles,measurement,setting,value
C[C@@H]1C[C@@H]([C@H](O)CC2CC(=O)NC(=O)C2)C(=O)[C@@H](C)C1,normalized growth,"S. cerevisiae deletion strains, locus YJR075W, strain HOC1, active compounds read low",0.0698 (active)
same,normalized growth,"S. cerevisiae deletion strains, locus YKL009W, strain mrt4, active compounds read low",0.0696 (active)
same,normalized growth,"S. cerevisiae deletion strains, locus YKL068W, active compounds read low",0.0541 (active)
same,normalized growth,"S. cerevisiae deletion strains, locus YKL085W, strain MDH1 (second series), active compounds read low",0.0512 (active)
same,normalized growth,"S. cerevisiae deletion strains, locus YKL085W, strain MDH1, active compounds read low",0.0512 (active)
same,normalized growth,"S. cerevisiae deletion strains, locus YKL160W, strain elf1, active compounds read low",0.0661 (active)
same,normalized growth,"S. cerevisiae deletion strains, locus YKL190W, strain CNB1, active compounds read low",0.0498 (active)
same,normalized growth,"S. cerevisiae deletion strains, locus YKR001C, strain vps1, active compounds read low",0.0635 (active)
same,normalized growth,"S. cerevisiae deletion strains, locus YKR026C, strain gcn3, active compounds read low",0.0607 (active)
same,normalized growth,"S. cerevisiae deletion strains, locus YKR091W, strain srl3, active compounds read low",0.0583 (active)
same,normalized growth,"S. cerevisiae deletion strains, locus YLL001W, strain dnm1, active compounds read low",0.0597 (active)
same,normalized growth,"S. cerevisiae deletion strains, locus YLL026W, active compounds read low",0.0551 (active)
same,normalized growth,"S. cerevisiae deletion strains, locus YLL041C, strain sdh2, active compounds read low",0.0553 (active)
same,normalized growth,"S. cerevisiae deletion strains, locus YLR027C, strain aat2, active compounds read low",0.0609 (active)
same,normalized growth,"S. cerevisiae deletion strains, locus YLR039C, strain RIC1, active compounds read low",0.0922 (active)
same,normalized growth,"S. cerevisiae deletion strains, locus YLR058C, strain SHM2, active compounds read low",0.041 (active)
same,normalized growth,"S. cerevisiae deletion strains, locus YLR102C, strain apc9, active compounds read low",0.0592 (active)
same,normalized growth,"S. cerevisiae deletion strains, locus YLR113W, strain HOG1, active compounds read low",0.12 (active)
same,normalized growth,"S. cerevisiae deletion strains, locus YLR221C, strain rsa3, active compounds read low",0.0588 (active)
same,normalized growth,"S. cerevisiae deletion strains, locus YLR258W, strain gsy2, active compounds read low",0.0568 (active)
same,normalized growth,"S. cerevisiae deletion strains, locus YLR262C, strain YPT6 (second series), active compounds read low",0.0723 (active)
same,normalized growth,"S. cerevisiae deletion strains, locus YLR262C, strain YPT6, active compounds read low",0.108 (active)
same,normalized growth,"S. cerevisiae deletion strains, locus YLR268W, strain sec22, active compounds read low",0.0667 (active)
same,normalized growth,"S. cerevisiae deletion strains, locus YLR320W, strain mms22, active compounds read low",0.0766 (active)
same,normalized growth,"S. cerevisiae deletion strains, locus YLR330W, strain CHS5, active compounds read low",0.0515 (active)
same,normalized growth,"S. cerevisiae deletion strains, locus YLR342W, strain FKS1 (second series), active compounds read low",0.0688 (active)
same,normalized growth,"S. cerevisiae deletion strains, locus YLR342W, strain FKS1, active compounds read low",0.0659 (active)
same,normalized growth,"S. cerevisiae deletion strains, locus YLR357W, strain rsc2, active compounds read low",0.119 (active)
same,normalized growth,"S. cerevisiae deletion strains, locus YLR370C, strain arc18, active compounds read low",0.0598 (active)
same,normalized growth,"S. cerevisiae deletion strains, locus YLR371W, strain rom2, active compounds read low",0.0594 (active)
same,normalized growth,"S. cerevisiae deletion strains, locus YLR384C, strain iki3, active compounds read low",0.0596 (active)
same,normalized growth,"S. cerevisiae deletion strains, locus YLR418C, strain cdc73, active compounds read low",0.0977 (active)
same,normalized growth,"S. cerevisiae deletion strains, locus YML016C, strain PPZ1, active compounds read low",0.055 (active)
same,normalized growth,"S. cerevisiae deletion strains, locus YML032C, strain rad52, active compounds read low",0.0671 (active)
same,normalized growth,"S. cerevisiae deletion strains, locus YML120C, strain ndi1, active compounds read low",0.0554 (active)
same,normalized growth,"S. cerevisiae deletion strains, locus YML124C, strain tub3, active compounds read low",0.0568 (active)
same,normalized growth,"S. cerevisiae deletion strains, locus YMR058W, strain fet3, active compounds read low",0.0596 (active)
same,normalized growth,"S. cerevisiae deletion strains, locus YMR078C, strain ctf18, active compounds read low",0.0691 (active)
same,normalized growth,"S. cerevisiae deletion strains, locus YMR125W, strain sto1, active compounds read low",0.0765 (active)
same,normalized growth,"S. cerevisiae deletion strains, locus YMR129W, active compounds read low",0.0549 (active)
same,normalized growth,"S. cerevisiae deletion strains, locus YMR205C, strain PFK2, active compounds read low",0.0823 (active)
same,normalized growth,"S. cerevisiae deletion strains, locus YMR223W, strain ubp8, active compounds read low",0.065 (active)
same,normalized growth,"S. cerevisiae deletion strains, locus YMR231W, strain pep5, active compounds read low",0.0689 (active)
same,normalized growth,"S. cerevisiae deletion strains, locus YMR263W, strain SAP30, active compounds read low",0.0637 (active)
same,normalized growth,"S. cerevisiae deletion strains, locus YMR307W, strain GAS1, active compounds read low",0.121 (active)
same,normalized growth,"S. cerevisiae deletion strains, locus YNL067W, strain RPL9B, active compounds read low",0.0574 (active)
same,normalized growth,"S. cerevisiae deletion strains, locus YNL071W, strain lat1, active compounds read low",0.0587 (active)
same,normalized growth,"S. cerevisiae deletion strains, locus YNL128W, strain TEP1, active compounds read low",0.0594 (active)
same,normalized growth,"S. cerevisiae deletion strains, locus YNL153C, strain GIM3, active compounds read low",0.0488 (active)
same,normalized growth,"S. cerevisiae deletion strains, locus YNL183C, strain NPR1, active compounds read low",-0.00319 (active)
same,normalized growth,"S. cerevisiae deletion strains, locus YNL209W, strain ssb2, active compounds read low",0.0566 (active)
same,normalized growth,"S. cerevisiae deletion strains, locus YNL233W, strain BNI4, active compounds read low",0.0543 (active)
same,normalized growth,"S. cerevisiae deletion strains, locus YNL248C, strain rpa49, active compounds read low",0.0754 (active)
same,normalized growth,"S. cerevisiae deletion strains, locus YNL250W, strain rad50, active compounds read low",0.0626 (active)
same,normalized growth,"S. cerevisiae deletion strains, locus YNL271C, strain bni1, active compounds read low",0.0609 (active)
same,normalized growth,"S. cerevisiae deletion strains, locus YNL298W, strain CLA4, active compounds read low",0.0597 (active)
same,normalized growth,"S. cerevisiae deletion strains, locus YNL307C, strain MCK1, active compounds read low",0.0682 (active)
same,normalized growth,"S. cerevisiae deletion strains, locus YNL322C, strain KRE1 (second series), active compounds read low",0.0709 (active)
same,normalized growth,"S. cerevisiae deletion strains, locus YNL322C, strain KRE1, active compounds read low",0.0498 (active)
same,normalized growth,"S. cerevisiae deletion strains, locus YNR049C, strain mso1, active compounds read low",0.0539 (active)
same,normalized growth,"S. cerevisiae deletion strains, locus YNR052C, strain pop2, active compounds read low",0.0603 (active)
same,normalized growth,"S. cerevisiae deletion strains, locus YOL006C, strain TOP1, active compounds read low",0.0855 (active)
same,normalized growth,"S. cerevisiae deletion strains, locus YOL012C, strain htz1",0.234
same,normalized growth,"S. cerevisiae deletion strains, locus YOL147C, strain pex11, active compounds read low",0.0565 (active)
same,normalized growth,"S. cerevisiae deletion strains, locus YOR001W, strain rrp6, active compounds read low",0.0676 (active)
same,normalized growth,"S. cerevisiae deletion strains, locus YOR061W, strain CKA2, active compounds read low",0.0412 (active)
same,normalized growth,"S. cerevisiae deletion strains, locus YOR069W, strain VPS5, active compounds read low",0.0494 (active)
same,normalized growth,"S. cerevisiae deletion strains, locus YOR070C, strain gyp1, active compounds read low",0.056 (active)
same,normalized growth,"S. cerevisiae deletion strains, locus YOR080W, strain dia2, active compounds read low",0.0619 (active)
same,normalized growth,"S. cerevisiae deletion strains, locus YOR083W, strain WHI5, active compounds read low",0.0654 (active)
same,normalized growth,"S. cerevisiae deletion strains, locus YOR106W, strain vam3, active compounds read low",0.0681 (active)
same,normalized growth,"S. cerevisiae deletion strains, locus YOR136W, strain idh2, active compounds read low",0.0689 (active)
same,normalized growth,"S. cerevisiae deletion strains, locus YOR144C, strain elg1, active compounds read low",0.0565 (active)
same,normalized growth,"S. cerevisiae deletion strains, locus YOR184W, strain ser1, active compounds read low",0.0727 (active)
same,normalized growth,"S. cerevisiae deletion strains, locus YOR231W, strain MKK1, active compounds read low",0.111 (active)
same,normalized growth,"S. cerevisiae deletion strains, locus YOR265W, strain rbl2, active compounds read low",0.0548 (active)
same,normalized growth,"S. cerevisiae deletion strains, locus YOR270C, strain vph1, active compounds read low",0.1 (active)
same,normalized growth,"S. cerevisiae deletion strains, locus YOR290C, strain snf2, active compounds read low",0.0637 (active)
same,normalized growth,"S. cerevisiae deletion strains, locus YOR316C, strain cot1, active compounds read low",0.0575 (active)
same,normalized growth,"S. cerevisiae deletion strains, locus YPL051W, strain arl3, active compounds read low",0.0621 (active)
same,normalized growth,"S. cerevisiae deletion strains, locus YPL055C, strain LGE1, active compounds read low",0.0743 (active)
same,normalized growth,"S. cerevisiae deletion strains, locus YPL078C, strain atp4, active compounds read low",0.0696 (active)
same,normalized growth,"S. cerevisiae deletion strains, locus YPL106C, strain sse1, active compounds read low",0.0938 (active)
same,normalized growth,"S. cerevisiae deletion strains, locus YPL240C, strain hsp82, active compounds read low",0.0556 (active)
same,normalized growth,"S. cerevisiae deletion strains, locus YPL241C, strain CIN2, active compounds read low",0.0514 (active)
same,normalized growth,"S. cerevisiae deletion strains, locus YPL256C, strain CLN2, active compounds read low",0.112 (active)
same,normalized growth,"S. cerevisiae deletion strains, locus YPR119W, strain clb2, active compounds read low",0.0611 (active)
same,normalized growth,"S. cerevisiae deletion strains, locus YPR141C, strain kar3, active compounds read low",0.0644 (active)
same,normalized growth,"S. cerevisiae deletion strains, locus YPR163C, strain tif3, active compounds read low",0.0667 (active)
same,normalized growth,"S. cerevisiae deletion strains, locus YPR167C, strain met16, active compounds read low",0.0591 (active)
same,normalized growth,"S. cerevisiae deletion strains, strain wtn01, active compounds read low",0.0603 (active)
same,normalized growth,"S. cerevisiae strains, strain wild type, active compounds read low",0.0494 (active)
